Measured values published in the supplement of paper PMC10849652.
The full data set covers some 7,900 targets. This sample favours those with a hit. About 0.6% of all pairs of compound and target were hits.

Tests used:
Assay in all cases: log2 fold change, soluble protein after heating vs DMSO (PISA); higher = thermal stabilisation; K562 cells, 10 uM, 30 min; active = over 0.2 and 3.5 SD of the protein, either way, in both replicates (recomputed)
bafetinib = compound: Cc1ccc(NC(=O)c2ccc(CN3CC[C@H](N(C)C)C3)c(C(F)(F)F)c2)cc1Nc1nccc(-c2cncnc2)n1 [bafetinib]
How it was run: (§1)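 Aliquots of K562 cells (2×10^6 cells/mL) treated with 10 μM compound for 30 min were heated for 3 min over 48°C-58°C. After pooling and extraction in PBS with 0.5% NP-40 at 4°C, soluble protein from a 21,000xg, 90 min spin was quantified by TMTpro 16plex LC-MS/MS with channel sums equalised. Thermal stability is expressed against control samples, from duplicates, as a log2 fold change.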

[1] = compound: Cc1cccc(CC(=O)N2CCc3c2ccc(-c2cn(C)c4ncnc(N)c24)c3F)n1
How it was run: as §1

nilotinib = compound: Cc1cn(-c2cc(NC(=O)c3ccc(C)c(Nc4nccc(-c5cccnc5)n4)c3)cc(C(F)(F)F)c2)cn1 [nilotinib]
How it was run: as §1

[2] = compound: Cc1nc(Nc2n[nH]c3c2CN(C(=O)N[C@H](CN(C)C)c2ccccc2)C3(C)C)c2sccc2n1
How it was run: as §1

[3] = compound: Cc1ncc(-c2ccnc(Nc3ccc(S(C)(=O)=O)cc3)n2)n1C(C)C
How it was run: as §1

[4] = compound: Cn1cc(-c2ccc3nnc(C(F)(F)c4ccc5ncccc5c4)n3n2)cn1
How it was run: as §1

tipifarnib = compound: Cn1cncc1[C@@](N)(c1ccc(Cl)cc1)c1ccc2c(c1)c(-c1cccc(Cl)c1)cc(=O)n2C [tipifarnib]
How it was run: as §1

mubritinib = compound: FC(F)(F)c1ccc(/C=C/c2nc(COc3ccc(CCCCn4ccnn4)cc3)co2)cc1 [mubritinib]
How it was run: as §1

[5] = compound: NC(=O)Nc1cc(-c2cccc(F)c2)sc1C(=O)N[C@H]1CCCNC1
How it was run: as §1

[6] = compound: NC1(c2ccc(-c3nc4ccn5c(=O)[nH]nc5c4cc3-c3ccccc3)cc2)CCC1
How it was run: as §1

[7] = compound: NCC(=O)Nc1ccc(-n2nc(C(F)(F)F)cc2-c2ccc3c(ccc4ccccc43)c2)cc1
How it was run: as §1

entinostat = compound: Nc1ccccc1NC(=O)c1ccc(CNC(=O)OCc2cccnc2)cc1 [entinostat]
How it was run: as §1

vorinostat = compound: O=C(CCCCCCC(=O)Nc1ccccc1)NO [vorinostat]
How it was run: as §1

citarinostat = compound: O=C(CCCCCCNC(=O)c1cnc(N(c2ccccc2)c2ccccc2Cl)nc1)NO [citarinostat]
How it was run: as §1

silmitasertib = compound: O=C(O)c1ccc2c(c1)nc(Nc1cccc(Cl)c1)c1ccncc12 [silmitasertib]
How it was run: as §1

[8] = compound: O=C1NC(=O)C(c2cnc3ccccn23)=C1c1cn2c3c(cc(F)cc13)CN(C(=O)N1CCCCC1)CC2
How it was run: as §1

[9] = compound: c1cc(OCCN2CCCCC2)cc(-c2n[nH]c3ccc(-c4nnc[nH]4)cc23)c1
How it was run: as §1

dasatinib = compound: Cc1nc(Nc2ncc(C(=O)Nc3c(C)cccc3Cl)s2)cc(N2CCN(CCO)CC2)n1 [dasatinib]
How it was run: as §1

[10] = compound: Cn1cc(-c2ccc3c(c2)CCN3C(=O)Cc2cccc(C(F)(F)F)c2)c2c(N)ncnc21
How it was run: as §1

[11] = compound: NC(=O)c1cnc(N[C@@H]2CCCC[C@@H]2N)nc1Nc1cccc(-n2nccn2)c1
How it was run: as §1

Measured: log2 fold change

COMMD1 (UniProt Q8N668)
UniProt Q8N668, sequence (Q8N668 whole entry, looked up): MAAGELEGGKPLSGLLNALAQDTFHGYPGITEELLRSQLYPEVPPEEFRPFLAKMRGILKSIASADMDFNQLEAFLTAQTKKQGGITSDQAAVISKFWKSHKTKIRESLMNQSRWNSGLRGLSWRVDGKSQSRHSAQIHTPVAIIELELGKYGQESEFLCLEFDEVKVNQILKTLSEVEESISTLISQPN
inactive: bafetinib -0.162 | [1] -0.085 | nilotinib 0.009 | [2] -0.179 | [3] -0.057 | [4] -0.087 | tipifarnib -0.016 | mubritinib -0.069 | [5] -0.043 | [6] 0.051 | [7] -0.069 | entinostat 0.008 | vorinostat -0.032 | citarinostat 0.039 | silmitasertib -0.021 | [8] -0.018 | [9] -0.065

CDK17 isoform 2 (UniProt Q00537)
UniProt Q00537, sequence (Q00537 whole entry, looked up): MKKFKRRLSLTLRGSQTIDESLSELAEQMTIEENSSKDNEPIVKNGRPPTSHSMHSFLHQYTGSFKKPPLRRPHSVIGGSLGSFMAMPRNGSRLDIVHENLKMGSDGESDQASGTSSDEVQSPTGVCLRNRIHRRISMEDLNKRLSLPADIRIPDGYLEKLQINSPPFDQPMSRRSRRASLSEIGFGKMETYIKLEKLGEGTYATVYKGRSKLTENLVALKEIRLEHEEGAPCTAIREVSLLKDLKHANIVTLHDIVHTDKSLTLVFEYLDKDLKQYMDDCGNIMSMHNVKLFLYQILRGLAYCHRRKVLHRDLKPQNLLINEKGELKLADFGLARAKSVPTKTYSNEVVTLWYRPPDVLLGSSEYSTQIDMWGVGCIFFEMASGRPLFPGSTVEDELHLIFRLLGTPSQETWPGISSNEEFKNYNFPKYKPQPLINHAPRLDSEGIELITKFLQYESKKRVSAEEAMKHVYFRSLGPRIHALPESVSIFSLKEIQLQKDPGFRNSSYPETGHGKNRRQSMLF
inactive: bafetinib 0.117 | [1] 0.039 | dasatinib -0.171 | [10] -0.07 | tipifarnib 0.037 | mubritinib -0.04 | [5] -0.066 | [11] -0.258 | [6] -0.04 | [7] -0.074 | entinostat 0.035 | vorinostat -0.114 | citarinostat -0.245 | silmitasertib 0.088 | [8] 0.321 | [9] -0.083

CEBPZOS (UniProt A8MTT3)
inactive: bafetinib 0.066 | [1] 0.014 | nilotinib 0.039 | [2] 0.021 | dasatinib 0.009 | [3] -0.027 | [4] 0.033 | tipifarnib -0.044 | mubritinib 0.121 | [11] 0.022 | [6] -0.124 | [7] 0.028 | vorinostat -0.03 | citarinostat -0.011 | silmitasertib 0.018 | [9] -0.056

CMTM3 (UniProt Q96MX0)
UniProt Q96MX0, sequence (Q96MX0 whole entry, looked up): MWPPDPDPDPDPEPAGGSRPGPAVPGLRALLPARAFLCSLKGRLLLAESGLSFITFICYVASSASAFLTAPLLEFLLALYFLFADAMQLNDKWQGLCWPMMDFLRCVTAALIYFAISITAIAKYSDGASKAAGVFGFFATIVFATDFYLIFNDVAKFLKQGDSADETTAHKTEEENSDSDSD
inactive: bafetinib 0.05 | [1] -0.078 | nilotinib -0.056 | [2] -0.007 | dasatinib 0.017 | [3] 0.013 | [10] 0.05 | tipifarnib 0.098 | mubritinib -0.052 | [5] -0.056 | [11] -0.033 | [6] -0.08 | [7] 0.072 | entinostat -0.03 | vorinostat -0.087 | citarinostat -0.118 | silmitasertib 0.009 | [8] 0.096 | [9] -0.189

CIR1 (UniProt Q86X95)
inactive: bafetinib 0.001 | [1] -0.091 | dasatinib 0.079 | [10] -0.131 | [4] -0.06 | tipifarnib 0.223 | mubritinib -0.113 | [5] 0.014 | [11] 0.061 | [6] 0.309 | [7] 0.018 | entinostat 0 | vorinostat -0.056 | citarinostat 0.06 | silmitasertib 0.105 | [8] 0.067 | [9] 0.024

C22orf39 (UniProt Q6P5X5)
inactive: bafetinib -0.04 | nilotinib -0.07 | [2] 0.038 | dasatinib -0.232 | [3] -0.12 | [10] -0.036 | [4] 0.031 | tipifarnib -0.071 | mubritinib 0.031 | [5] 0.093 | [11] -0.036 | [6] -0.106 | entinostat 0.037 | silmitasertib 0.016 | [8] 0.089

CRMP1 isoform 2 (UniProt Q14194)
UniProt Q14194, sequence (Q14194 whole entry, looked up): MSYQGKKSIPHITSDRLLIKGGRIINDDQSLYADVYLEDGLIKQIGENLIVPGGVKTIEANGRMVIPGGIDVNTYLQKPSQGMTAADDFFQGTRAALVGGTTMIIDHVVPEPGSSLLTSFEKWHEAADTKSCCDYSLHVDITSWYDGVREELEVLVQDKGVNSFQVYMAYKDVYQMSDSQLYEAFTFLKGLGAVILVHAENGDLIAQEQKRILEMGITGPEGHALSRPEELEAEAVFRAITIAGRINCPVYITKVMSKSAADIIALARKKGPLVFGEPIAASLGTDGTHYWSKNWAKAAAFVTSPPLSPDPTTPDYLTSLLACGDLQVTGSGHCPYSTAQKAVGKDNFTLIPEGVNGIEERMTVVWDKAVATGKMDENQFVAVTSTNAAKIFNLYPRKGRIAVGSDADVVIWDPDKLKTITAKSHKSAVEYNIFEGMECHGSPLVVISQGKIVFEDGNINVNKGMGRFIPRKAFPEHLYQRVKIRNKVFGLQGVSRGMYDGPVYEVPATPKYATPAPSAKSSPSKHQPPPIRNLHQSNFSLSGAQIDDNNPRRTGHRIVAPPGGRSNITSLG
inactive: bafetinib -0.024 | [1] -0.035 | nilotinib -0.012 | [2] 0.221 | dasatinib -0.074 | [3] -0.138 | [10] 0.182 | [5] -0.121 | [11] 0 | [7] -0.099 | entinostat -0.055 | vorinostat 0.193

COPS3 isoform 2 (UniProt Q9UNS2)
inactive: bafetinib -0.19 | [1] -0.295 | nilotinib -0.041 | [2] 0.227 | [3] -0.194 | [4] 0.418 | tipifarnib 0.029 | mubritinib 0.138 | [5] -0.129 | [11] -0.364 | [6] -0.005 | [7] -0.272 | entinostat -0.007 | vorinostat -0.169 | citarinostat -0.14 | silmitasertib 0 | [8] -0.597 | [9] 0.011

CRTC1 isoform 2 (UniProt Q6UUV9)
UniProt Q6UUV9, sequence (Q6UUV9 whole entry, looked up): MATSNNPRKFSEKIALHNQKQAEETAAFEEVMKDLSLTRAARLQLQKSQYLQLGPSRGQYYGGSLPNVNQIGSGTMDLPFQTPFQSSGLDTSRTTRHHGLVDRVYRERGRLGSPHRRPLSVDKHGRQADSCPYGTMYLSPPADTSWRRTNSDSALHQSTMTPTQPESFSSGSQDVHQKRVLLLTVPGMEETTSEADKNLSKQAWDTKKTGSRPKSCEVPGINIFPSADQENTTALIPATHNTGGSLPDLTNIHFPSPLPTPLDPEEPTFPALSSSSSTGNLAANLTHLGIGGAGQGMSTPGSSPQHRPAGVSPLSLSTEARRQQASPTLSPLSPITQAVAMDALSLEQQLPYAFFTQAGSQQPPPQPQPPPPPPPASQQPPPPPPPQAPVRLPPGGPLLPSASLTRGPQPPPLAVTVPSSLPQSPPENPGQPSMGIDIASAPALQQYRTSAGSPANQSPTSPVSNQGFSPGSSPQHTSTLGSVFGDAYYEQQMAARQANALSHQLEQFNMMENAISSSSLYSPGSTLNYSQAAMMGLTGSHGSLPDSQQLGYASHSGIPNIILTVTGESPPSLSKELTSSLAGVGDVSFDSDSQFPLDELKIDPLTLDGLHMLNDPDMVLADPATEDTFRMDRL
inactive: bafetinib 0.021 | [1] -0.093 | dasatinib -0.034 | [4] -0.079 | tipifarnib -0.267 | [5] -0.132 | [11] -0.151 | [7] 0.01 | entinostat 0.044 | vorinostat 0.012 | [8] -0.371

CASP8 isoform 9 (UniProt Q14790)
UniProt Q14790, sequence (Q14790 whole entry, looked up): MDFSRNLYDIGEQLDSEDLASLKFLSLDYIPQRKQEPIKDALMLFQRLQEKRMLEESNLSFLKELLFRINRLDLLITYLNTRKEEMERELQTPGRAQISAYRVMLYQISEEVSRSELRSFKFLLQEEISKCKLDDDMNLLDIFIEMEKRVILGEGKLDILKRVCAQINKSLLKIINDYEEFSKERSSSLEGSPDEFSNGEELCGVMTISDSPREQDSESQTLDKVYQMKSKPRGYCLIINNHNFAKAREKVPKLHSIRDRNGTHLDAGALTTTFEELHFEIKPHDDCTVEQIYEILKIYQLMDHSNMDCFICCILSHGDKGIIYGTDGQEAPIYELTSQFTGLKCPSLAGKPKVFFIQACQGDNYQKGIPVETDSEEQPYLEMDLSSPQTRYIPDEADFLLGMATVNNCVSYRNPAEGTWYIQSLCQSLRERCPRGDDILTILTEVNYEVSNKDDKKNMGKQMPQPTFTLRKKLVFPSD
inactive: bafetinib 0.072 | [1] 0.093 | nilotinib -0.183 | [2] 0.018 | dasatinib -0.039 | [3] 0.069 | [4] -0.066 | tipifarnib -0.094 | mubritinib -0.095 | [5] -0.06 | [11] -0.051 | [6] -0.186 | [7] -0.151 | entinostat -0.119 | vorinostat -0.021 | citarinostat -0.048 | silmitasertib 0.12 | [8] 0.008 | [9] 0.009

CAV2 (UniProt P51636)
UniProt P51636, sequence (P51636 whole entry, looked up): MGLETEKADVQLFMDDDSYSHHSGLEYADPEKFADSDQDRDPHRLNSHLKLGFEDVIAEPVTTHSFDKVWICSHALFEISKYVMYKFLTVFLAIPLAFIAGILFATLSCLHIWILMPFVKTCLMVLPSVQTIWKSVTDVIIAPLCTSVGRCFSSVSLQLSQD
active: bafetinib -1.25
inactive: [1] -0.054 | nilotinib 0.221 | [2] -0.082 | dasatinib 0.033 | [3] 0.008 | tipifarnib 0.136 | mubritinib 0.066 | [5] -0.251 | [11] -0.041 | [6] 0.027 | entinostat -0.088 | vorinostat 0.147 | silmitasertib 0.106

CCDC82 (UniProt Q8N4S0)
UniProt Q8N4S0, sequence (Q8N4S0 whole entry, looked up): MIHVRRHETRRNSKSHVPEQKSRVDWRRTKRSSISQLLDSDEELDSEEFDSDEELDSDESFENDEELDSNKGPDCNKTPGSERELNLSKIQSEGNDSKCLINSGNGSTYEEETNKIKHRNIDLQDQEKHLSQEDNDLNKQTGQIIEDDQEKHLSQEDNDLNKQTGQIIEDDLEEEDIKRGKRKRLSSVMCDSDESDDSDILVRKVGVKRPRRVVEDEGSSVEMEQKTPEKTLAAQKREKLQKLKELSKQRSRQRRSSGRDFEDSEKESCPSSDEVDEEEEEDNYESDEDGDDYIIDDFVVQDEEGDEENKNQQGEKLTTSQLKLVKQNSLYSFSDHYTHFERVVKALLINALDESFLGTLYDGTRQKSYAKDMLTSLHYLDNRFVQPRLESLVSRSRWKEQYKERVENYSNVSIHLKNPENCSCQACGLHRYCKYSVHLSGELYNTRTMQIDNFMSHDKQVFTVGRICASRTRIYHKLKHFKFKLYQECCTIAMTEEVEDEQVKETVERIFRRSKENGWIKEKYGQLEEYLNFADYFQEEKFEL
inactive: bafetinib -0.091 | nilotinib 0.018 | [2] -0.017 | dasatinib 0.015 | [3] -0.043 | [10] -0.132 | [4] -0.021 | tipifarnib 0.01 | mubritinib 0.087 | [11] -0.083 | [6] -0.146 | [7] -0.063 | citarinostat 0.023 | silmitasertib 0.047 | [8] -0.169 | [9] 0.046

CLPTM1L (UniProt G5E9Z2)
inactive: bafetinib 0.156 | [1] 0.176 | nilotinib -0.22 | [2] 0.099 | [3] -0.053 | [10] 0.037 | mubritinib 0.047 | [5] 0.139 | [11] 0.237 | [6] -0.175 | [7] -0.028 | entinostat -0.012 | vorinostat 0.022 | silmitasertib -0.05 | [8] 0.445

CFAP36 isoform 2 (UniProt Q96G28)
UniProt Q96G28, sequence (Q96G28 whole entry, looked up): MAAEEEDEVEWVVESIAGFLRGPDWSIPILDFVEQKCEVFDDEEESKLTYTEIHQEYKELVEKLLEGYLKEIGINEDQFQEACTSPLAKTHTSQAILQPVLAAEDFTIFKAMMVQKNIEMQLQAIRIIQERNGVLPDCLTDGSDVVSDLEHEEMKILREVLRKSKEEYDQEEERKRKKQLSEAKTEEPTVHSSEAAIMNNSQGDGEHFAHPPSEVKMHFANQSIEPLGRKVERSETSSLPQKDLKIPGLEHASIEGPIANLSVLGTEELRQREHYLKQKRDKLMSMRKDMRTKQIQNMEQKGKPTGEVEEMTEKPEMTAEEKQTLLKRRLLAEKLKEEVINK
inactive: bafetinib 0.022 | [1] -0.055 | dasatinib 0.014 | [10] -0.047 | [4] 0.128 | tipifarnib 0.002 | mubritinib 0 | [5] 0.027 | [11] -0.1 | [6] -0.095 | [7] -0.152 | entinostat 0.023 | vorinostat -0.014 | citarinostat -0.022 | silmitasertib 0.131 | [8] -0.025 | [9] 0.065

CLINT1 (UniProt Q14677)
UniProt Q14677, sequence (Q14677 whole entry, looked up): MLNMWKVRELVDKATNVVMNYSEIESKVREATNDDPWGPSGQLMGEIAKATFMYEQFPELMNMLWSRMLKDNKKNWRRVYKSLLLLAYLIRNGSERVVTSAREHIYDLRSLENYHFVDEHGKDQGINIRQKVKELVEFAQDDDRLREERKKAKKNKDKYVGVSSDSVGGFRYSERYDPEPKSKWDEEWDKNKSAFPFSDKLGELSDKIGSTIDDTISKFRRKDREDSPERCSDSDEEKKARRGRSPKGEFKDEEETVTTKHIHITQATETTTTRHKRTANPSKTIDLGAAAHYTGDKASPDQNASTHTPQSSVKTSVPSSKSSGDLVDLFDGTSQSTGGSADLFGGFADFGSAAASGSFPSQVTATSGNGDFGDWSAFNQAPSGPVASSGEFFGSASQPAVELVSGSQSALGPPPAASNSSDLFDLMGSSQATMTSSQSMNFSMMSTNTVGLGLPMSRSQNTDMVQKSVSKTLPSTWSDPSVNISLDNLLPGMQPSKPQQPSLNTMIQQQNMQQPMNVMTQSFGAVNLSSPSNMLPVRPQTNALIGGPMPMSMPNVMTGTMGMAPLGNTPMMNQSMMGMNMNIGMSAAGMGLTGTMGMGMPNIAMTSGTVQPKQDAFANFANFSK
inactive: bafetinib -0.053 | nilotinib 0.065 | [2] -0.048 | dasatinib 0.142 | [3] -0.151 | [10] 0.047 | mubritinib -0.007 | [11] 0.001 | [6] 0.037 | [7] 0.034 | citarinostat -0.146 | silmitasertib 0.021 | [8] 0.058 | [9] 0.062

CDC25B isoform 4 (UniProt P30305)
inactive: bafetinib 0.081 | [1] -0.022 | [2] -0.051 | [3] -0.206 | [10] 0.095 | [4] -0.03 | tipifarnib 0.022 | mubritinib 0.074 | [5] -0.04 | [11] -0.07 | [6] -0.157 | [7] 0.088 | entinostat 0.047 | vorinostat 0.071 | citarinostat 0.115 | silmitasertib 0.054 | [8] 0.014 | [9] -0.123
active: nilotinib -0.513

CHST10 (UniProt O43529)
inactive: bafetinib -0.036 | [1] 0.052 | nilotinib 0.092 | [2] -0.081 | [3] 0.104 | [10] 0.071 | [4] -0.09 | tipifarnib 0.05 | mubritinib 0.064 | [5] 0.059 | [11] 0.023 | [6] -0.142 | entinostat 0.048 | vorinostat 0.015 | silmitasertib -0.059 | [8] -0.032

CCNDBP1 (UniProt O95273)
UniProt O95273, sequence (O95273 whole entry, looked up): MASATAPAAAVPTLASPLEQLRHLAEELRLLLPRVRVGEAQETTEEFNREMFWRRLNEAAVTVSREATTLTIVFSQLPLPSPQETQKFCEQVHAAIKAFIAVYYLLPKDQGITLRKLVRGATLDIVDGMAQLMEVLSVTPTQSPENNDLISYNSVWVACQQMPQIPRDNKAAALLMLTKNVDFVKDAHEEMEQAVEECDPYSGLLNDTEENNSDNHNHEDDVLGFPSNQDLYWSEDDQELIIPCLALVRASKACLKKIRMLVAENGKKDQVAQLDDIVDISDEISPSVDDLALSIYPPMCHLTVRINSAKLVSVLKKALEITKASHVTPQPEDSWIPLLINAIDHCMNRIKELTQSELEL
inactive: bafetinib 0.059 | [1] -0.017 | nilotinib -0.19 | [2] 0.028 | dasatinib 0.023 | [3] 0.21 | [10] -0.055 | [4] -0.197 | mubritinib -0.045 | [5] 0.046 | [11] -0.027 | [6] -0.091 | [7] 0.069 | entinostat -0.036 | vorinostat -0.069 | citarinostat 0.05 | silmitasertib 0.087 | [9] -0.084

CDK4 (UniProt P11802)
UniProt P11802, sequence (P11802 whole entry, looked up): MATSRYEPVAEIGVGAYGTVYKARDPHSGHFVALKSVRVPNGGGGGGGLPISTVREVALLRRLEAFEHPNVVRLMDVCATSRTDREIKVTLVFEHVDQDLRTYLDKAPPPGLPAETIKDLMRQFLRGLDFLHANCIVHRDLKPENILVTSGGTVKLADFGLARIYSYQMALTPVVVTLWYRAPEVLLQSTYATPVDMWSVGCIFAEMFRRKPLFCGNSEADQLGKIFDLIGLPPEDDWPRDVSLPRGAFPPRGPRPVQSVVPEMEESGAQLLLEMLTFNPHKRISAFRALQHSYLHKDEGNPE
inactive: bafetinib 0.022 | nilotinib -0.121 | [2] -0.042 | dasatinib -0.056 | [3] 0.031 | [10] -0.084 | [4] -0.117 | tipifarnib 0.046 | mubritinib 0.054 | [5] 0.015 | [11] -0.293 | [6] -0.074 | [7] 0.02 | entinostat -0.006 | citarinostat 0.076 | silmitasertib 0.193 | [8] 0.184 | [9] 0.005
